The full list was thinned out, with hits kept by preference.
STK33 kin inh = STK33 kinase inhibitors, primary screen, biochemical, luminescence, ADP-Glo, MBP substrate. hit rate 0.44% among 27,000. inhibition, % at 12.5 µM. Serine/threonine-protein kinase 33 (Homo sapiens), Q9BYT3. AID 2322, 2010; in the data active = inhibition above about 20%; inconclusive = no clear call, values can overlap the other calls
mut p53 react = mutant p53 pathway re-activators, primary screen, cell-based, SW480, luciferase, single point, HTS; SW480 PUMA-promoter luciferase, p53 mutant reactivation; activation, % at 9.98 µM; hit rate 1.5% among 28,000; in the data active = activation above about 52%; inconclusive = no clear call, values can overlap the other calls
NOMO-1 viab = NOMO-1 AML cell viability reduction, primary screen, STK33 inhibitor project, CellTiter-Glo luminescence. NOMO-1 AML viability, 72 h. inhibition, % (no concentration beside the values). hit rate 7.5% among 37,000; in the data active = inhibition above about 80%; inconclusive = no clear call, values can overlap the other calls
ID4 binder = binders of human ID4 protein, primary screen, biochemical, small molecule microarray, single point. AID 624137, 2012. Flag-ID4 binding, fluorescence F/B. hit rate 1.2% among 31,000. calls only. DNA-binding protein inhibitor ID-4 (Homo sapiens), P47928; call rule not given here;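 note: a binder raises fluorescence above local background on the spot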
Target sequence (P47928 whole entry, looked up): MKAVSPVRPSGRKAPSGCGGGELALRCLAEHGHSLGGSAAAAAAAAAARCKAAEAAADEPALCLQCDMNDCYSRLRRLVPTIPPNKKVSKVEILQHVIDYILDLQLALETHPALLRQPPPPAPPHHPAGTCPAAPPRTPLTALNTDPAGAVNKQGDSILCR
Active calls of the source: *; i = inactive; ? = inconclusive; . = no result given; + = active, no number.

SMILES	STK33 kin inh	mut p53 react	NOMO-1 viab	ID4 binder
COc1ccc(S(=O)(=O)N(C)C[C@@H]2Oc3ccc(NS(=O)(=O)c4ccc(C)cc4)cc3C(=O)N([C@@H](C)CO)C[C@@H]2C)cc1	.	.	23.6	.
CCC(C)C(O)C(C)(O)/C=C/C1=CC2=C(Cl)C(=O)C(C)(O)C(OC(C)=O)C2CO1 (stereo unspecified)	-0.9	-13.5	119.9*	.
S=C(NCC1CCCO1)Nc1cccc(Cn2cc(Cl)cn2)c1 (stereo unspecified)	-2.6	-0.8	14.8	i
O=C(CN1C(=O)c2ccccc2S1(=O)=O)Nc1ccccc1-c1ccccc1	-1.0	0.3	16.1	i
CC(C)(C)C(=O)Nc1ccccc1C(=O)N1CCN(Cc2ccccc2)CC1	.	.	-31.7	.
CC(C)(C)c1ccc(OCC(=O)NCc2ccco2)c(Br)c1	-3.5	88.5*	26.5	i
O=C(/C=C/Sc1ccccn1)c1ccccc1	.	.	114.3*	.
N#Cc1c(-c2ccccc2)nc(SCC(=O)Nc2ccc(Oc3ccccc3)cc2)[nH]c1=O	-6.5	12.5	30.2	i
C[C@H]1CN([C@@H](C)CO)C(=O)c2cc(NC(=O)C3CCCCC3)ccc2O[C@@H]1CN(C)C(=O)Nc1ccc2c(c1)OCO2	.	.	23.3	.
C[C@@H]1CN([C@@H](C)CO)C(=O)c2cccc(NC(=O)CCCCCC(=O)Nc3ccccc3N)c2O[C@@H]1CN(C)S(=O)(=O)c1ccc(Cl)cc1	.	.	121.1*	.
N#Cc1c(NC(=O)COc2ccc3c(-c4ccccc4)cc(=O)oc3c2)sc2c1CCC2	-2.4	-0.4	95.7*	i
Cn1c(SCC(=O)Nc2ccc3ccccc3c2)nnc1-c1cc2ccccc2o1	-2.0	-6.2	-5.0	i
CO[C@H]1O[C@H](CO)[C@@H](OC(=O)Nc2ccc3c(c2)OCO3)[C@H](OC(=O)Nc2ccc3c(c2)OCO3)[C@@H]1OC(=O)Nc1ccc2c(c1)OCO2	.	.	.	i
COc1ccc(CN(C)C[C@H]2Oc3ccc(NC(=O)CCCCCC(=O)Nc4ccccc4N)cc3CC(=O)N([C@@H](C)CO)C[C@H]2C)cc1	.	.	74.7	.
COc1cc2c(cc1NC(=O)COc1ccc(Br)cc1Cl)oc1ccccc12	2.0	20.8	127.7*	i
COc1ccc(NC(=O)Nc2ccc3c(c2)C(=O)N([C@H](C)CO)C[C@H](C)[C@H](CN(C)Cc2ccc(C(=O)Nc4ccccc4N)cc2)O3)cc1	.	.	38.9	.
C[C@@H]1CN([C@@H](C)CO)C(=O)c2cc(NC(=O)Nc3cccc4ccccc34)ccc2O[C@@H]1CN(C)Cc1ccc(C(=O)Nc2ccccc2N)cc1	.	.	110.3*	.
CCCCCC[C@H](O)/C=C/CC1C(=O)CC[C@H](O)C1=O (stereo partly specified)	-0.7	6.0	1.9	.
O=C(O)CCCC(=O)Nc1ccc(O)cc1	0.1	0.2	31.1	i
C[C@H](CO)N1C[C@H](C)[C@H](CN(C)Cc2ccccc2)Oc2cc(/C=C/c3ccccc3)ccc2S1(=O)=O	.	-9.5	.	i
C[C@H]1CN([C@@H](C)CO)C(=O)c2cc(NC(=O)Nc3ccc4c(c3)OCO4)ccc2O[C@@H]1CN(C)Cc1ccc(Cl)c(Cl)c1	0.1	.	23.0	.
COc1ccc(C(C)NC(=O)c2cc(-c3ccccn3)nc3ccc(Br)cc23)cc1OC (stereo unspecified)	0.4	-1.4	89.6*	i
CCOc1ccccc1Nc1nc(N)nc(CSc2nccc(C)n2)n1	2.7	16.3	-11.5	i
N#C/C(=C\c1cc(Cl)cc(Cl)c1)c1cccnc1	5.7	22.0	83.3*	i
O=C(Nc1sc2c(c1C(=O)NCc1ccco1)CCCC2)c1sc2ccccc2c1Cl	3.2	-47.0	70.4	i
SMILES	STK33 kin inh	mut p53 react	NOMO-1 viab	ID4 binder
COc1ccccc1-c1ccc2c(c1)O[C@H](CN(C)Cc1ccc3c(c1)OCO3)[C@H](C)CN([C@@H](C)CO)S2(=O)=O	.	-18.0	.	i
CCOC(=O)C1=NNCC1C(=O)OCC (stereo unspecified)	.	.	96.0*	.
C[C@H]1CN([C@@H](C)CO)C(=O)Cc2cc(NC(=O)Nc3ccc(F)cc3)ccc2O[C@H]1CN(C)Cc1ccc(C(=O)Nc2ccccc2N)cc1	.	.	128.3*	.
COc1ccc(CN2C(=O)C(O)(CC(=O)c3cccs3)c3ccccc32)cc1OC (stereo unspecified)	-1.7	-11.9	106.3*	i
COCCSc1nnc(NC(=O)c2sc3ccccc3c2Cl)s1	-0.8	67.0*	3.4	i
C[C@@H]1CN([C@@H](C)CO)C(=O)c2cccc(NC(=O)CCCCCC(=O)Nc3ccccc3N)c2O[C@@H]1CN(C)Cc1ccc(C(F)(F)F)cc1	.	.	118.8*	.
O=C(NCc1ccccn1)C(=O)Nc1ccc(Cl)c(Cl)c1	0.3	57.9*	2.3	i
CN1c2ccccc2Oc2nnc(N3CCN(c4ccccc4)CC3)cc21	.	95.0*	.	i
Cc1cc(OCC(=O)NCc2ccco2)cc(C)c1Br	-6.0	24.8	9.7	i
CNC[C@@H]1OCCCC[C@H](C)Oc2ccc(NC(=O)Nc3ccc4c(c3)OCO4)cc2C(=O)N([C@@H](C)CO)C[C@@H]1C	.	1.5	.	+
O=C1CC(Sc2nnc(-c3ccccc3O)o2)C(=O)N1c1ccccc1 (stereo unspecified)	-9.3	-4.8	122.3*	i
CCOc1ccc(NC(=O)c2c(NC(=O)CN(C)C)sc3c2CCC3)cc1	-2.6	8.4	10.3	i
CS(=O)(=O)N(CC(=O)Nc1ccc(C(F)(F)F)cc1)c1cccc([N+](=O)[O-])c1	-9.5	-48.6	121.3*	i
COc1ccccc1-c1ccc2c(c1)O[C@@H](CN(C)C(=O)c1cccnc1)[C@H](C)CN([C@@H](C)CO)S2(=O)=O	.	.	.	i
Cc1ccc(S(=O)(=O)N(C)C[C@H]2Oc3ccc(NC(=O)Nc4ccc(C(F)(F)F)cc4)cc3CC(=O)N([C@H](C)CO)C[C@H]2C)cc1	3.2	.	114.6*	.
COc1ccc(-c2ccc3c(c2)O[C@@H](CN(C)C(=O)Nc2ccccc2F)[C@@H](C)CN([C@H](C)CO)S3(=O)=O)cc1	.	-17.5	.	.
C[C@H](CO)N1C[C@H](C)[C@H](CN(C)Cc2ccc(C(=O)Nc3ccccc3N)cc2)Oc2c(NS(=O)(=O)c3ccc(Cl)cc3)cccc2C1=O	.	.	120.6*	.
Cn1ccc2cc(NC(=O)Nc3cccnc3)ccc21	.	79.8*	.	+
Cc1c(NC(=S)NCc2ccccn2)c(=O)n(-c2ccccc2)n1C	0.8	0.5	5.4	i
C[C@@H]1CCCCO[C@H](CN(C)S(C)(=O)=O)[C@@H](C)CN([C@@H](C)CO)C(=O)c2cc(NC(=O)Nc3ccccc3)ccc2O1	.	7.6	.	i
C[C@@H]1CN([C@H](C)CO)C(=O)Cc2cc(NC(=O)Nc3ccc(F)cc3)ccc2O[C@H]1CN(C)S(=O)(=O)c1ccccc1	0.0	.	7.7	.
C[C@@H]1CN([C@@H](C)CO)C(=O)c2cc(NC(=O)Nc3ccc(C(F)(F)F)cc3)ccc2O[C@@H]1CN(C)S(=O)(=O)c1ccccc1	2.4	.	89.9*	.
C[C@@H]1CN([C@H](C)CO)C(=O)c2cccc(NC(=O)Nc3ccc(F)cc3)c2O[C@H]1CN(C)Cc1ccc(C(=O)Nc2ccccc2N)cc1	.	.	127.2*	.

From PubChem BioAssay
